Measured values reported in PubChem BioAssay AID623868 (Vanderbilt High Throughput Screening Facility, 2012).
About 760 (36%) of roughly 2,100 compounds were called active.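 How the source made its calls: active means thallium-flux fluorescence traces judged by eye to show enhanced or reduced glutamate response, manual score 1 or -1, so both directions (some results past the limit were not filed as active); inactive means the rest, including fluorescent or raised-baseline compounds.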 These entries were drawn from the full list.

Assay: thallium influx changes without GIRK channels – cell-based, HEK-293 rmGlu8, no GIRK, thallium flux, counter-screen for GIRK activator project, confirmation (AID 623868);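 further: extra codes mark interference with 3 for fluorescent and 4 for baseline rise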
Details: thallium flux fluorescence, at 10 µM, actives lie on both sides, codes: 1 enhancer, -1 blocker, 0 none, thallium stimulus containing EC20 glutamate

Structure (SMILES)	manual score
C/C(CC(=O)NC(C)C)=N\NC(=O)COc1cc(C)c(Br)cc1Br	0 (inactive)
O=C(CSc1nc(-c2ccccc2)cc(=O)[nH]1)N1CCc2ccccc21	0 (inactive)
COc1ccc(/C=N/NC(=O)c2nc(-c3ccccc3)cc(-c3ccccc3)n2)cc1	0 (inactive)
O=C(c1ccc(COc2c(F)c(F)c(F)c(F)c2F)o1)N1CCN(Cc2ccc3c(c2)OCO3)CC1	0 (inactive)
Cc1ccccc1Nc1nc2nonc2nc1N1CCOCC1	0 (inactive)
CC1CCc2c(sc(NS(=O)(=O)c3ccccc3)c2C(=O)OC(C)C)C1 (configuration not stated)	1 (active)
O=C(N/N=C/c1ccccn1)c1ccc(Br)cc1	1 (active)
CCOC(=O)c1c(C)oc2ccc(O)c(CN3CCCCC3)c12	0 (inactive)
CCC(c1nnnn1Cc1ccc(OC)cc1)N(CCCO)Cc1cc2cc3c(cc2[nH]c1=O)OCO3 (configuration not stated)	0 (inactive)
Oc1ccccc1CNc1ccc(Br)cn1	0 (inactive)
Cc1ccc2cccc(Oc3nnnn3-c3ccccc3)c2n1	0 (inactive)
CN1C=CC2=C(C#N)C(N)C(C#N)(C#N)C(c3ccccc3)C2C1 (configuration not stated)	3 (inactive)
CC1(c2ccccc2)CC(C)(C)N2C(=O)/C(=C3\SC(=S)NC3=O)c3cccc1c32 (configuration not stated)	1 (active)
CCCc1noc2c1/C(=N\O)CC(CC(C)SCC)C2 (configuration not stated)	0 (inactive)
CN=C1S/C(=C\c2cc(C)n(-c3ccccc3F)c2C)C(=O)N1C	0 (inactive)
Cc1ccc(-c2nnc(SCC(=O)Nc3cccc(C(=O)N4CCOCC4)c3)n2C)cc1	0 (inactive)
CN1CCN(CC(=O)N2c3ccccc3C(C)(c3ccc(Cl)cc3)CC2(C)C)CC1 (configuration not stated)	0 (inactive)
CC(C)NC(=S)NC(=O)c1ccc(Cl)cc1Cl	1 (active)
O=[n+]1c2c(n([O-])c3cc(F)c(N4CCCC4)cc31)CCC2	3 (inactive)
O=C(NC(=S)N(CCc1ccccc1)CCc1ccccc1)c1ccco1	1 (active)
S=C(NCc1ccco1)Nc1ccc(Cl)c(Cl)c1	0 (inactive)
O=C(Nc1ccncc1)c1ccc2c(c1)C(=O)N(C1CCCCC1)C2=O	0 (inactive)

Structure (SMILES)	manual score
Cc1cccc(-n2c(O)c(/C=N/NC(=O)c3ccccc3Cl)c3ccccc3c2=O)n1	3 (inactive)
CCOC(=O)Cc1csc(NC(=S)NC(=O)C(C)(C)C)n1	1 (active)
CC1CCCCN1CC(=O)Nc1ccc(Oc2ccccc2)cc1 (configuration not stated)	0 (inactive)
O=C(NC(=S)Nc1nc2ccccc2s1)c1cccs1	1 (active)
O=C(c1cc(-c2ccccc2)on1)N1CCCC1	0 (inactive)
CCOC(=O)c1ccc(NC(=O)N2CCN(Cc3cccc(F)c3)CC2)cc1	0 (inactive)
CN(C)c1nc(OCCNC(=O)COc2ccc(Cl)cc2Cl)nc(N2CCOCC2)n1	0 (inactive)
Cc1ccc2nsnc2c1NC(=S)NC(=O)c1ccco1	1 (active)
COc1ccc(CNCCC(c2ccc(F)cc2)c2ccc(OC)cc2)cc1 (configuration not stated)	0 (inactive)
CSc1cccc(NC(=O)CN(c2ccccc2)S(=O)(=O)N(C)C)c1	0 (inactive)
Cc1cc(NC(=O)CSc2nc3ccccc3c(=O)n2Cc2ccccc2)no1	0 (inactive)
CCOC(=O)CN1NC2(CCC(C(C)(C)C)CC2)NC1=S (configuration not stated)	0 (inactive)
CCC1(c2ccc(Cl)cc2)NC(=S)N(c2ccccc2)N1 (configuration not stated)	1 (active)
N#CC1=C(N)Oc2n[nH]c(-c3cccs3)c2C1c1ccco1 (configuration not stated)	3 (inactive)
Fc1ccccc1NC(=S)N/N=C/c1ccccc1Br	1 (active)
Cc1ccccc1C(=O)NNC(=O)C(=O)Nc1cccc(Cl)c1C	1 (active)
Cc1ccc(NCC(=O)Nc2cccc(S(=O)(=O)N(C)C)c2)c(Cl)c1	0 (inactive)
CCOc1ccc(-c2nnc(NC(=O)c3ccc(OCC(C)C)c(OC)c3)o2)cc1	1 (active)
O=C(NNc1ncc(C(F)(F)F)cc1Cl)c1c(Cl)cccc1Cl	0.5 (inactive)
O=C(CSc1ccc2ccccc2c1Br)Nc1cccc(S(=O)(=O)NC2=NCCCCC2)c1	1 (active)
CN1CCN(c2ccccc2NS(=O)(=O)c2ccc3c(c2)CCN3C(=O)C2CCC2)CC1	0 (inactive)
CCOC(=O)N1CCN(C(=O)CSc2ncnc3ccccc23)CC1	0 (inactive)

Structure (SMILES)	manual score
O=C(Nn1c(C2CCCCC2)nc2ccccc2c1=O)c1ccc([N+](=O)[O-])cc1Cl	0 (inactive)
O=C(NC(=S)NCC1COc2ccccc2O1)c1ccccc1 (configuration not stated)	0 (inactive)
O=C(NC(=S)N1CCN(c2ccc(Cl)cc2[N+](=O)[O-])CC1)c1cccs1	1 (active)
C/C(=N\O)C(C)NC(=O)c1ccccc1 (configuration not stated)	0 (inactive)
Brc1ccc(-c2nnc3c4ccccc4nc(N4CCOCC4)n23)cc1	0 (inactive)
CCN(CC)c1cnn(C/C(=N\OC)c2ccc(Cl)cc2)c(=O)c1Br	-1 (active)
CC(C)(C)CC(C)(C)NCC(O)COc1c(F)cc(Br)cc1F (configuration not stated)	4 (inactive)
COC(=O)C1CCCN1C(=O)c1cccs1 (configuration not stated)	0 (inactive)
COc1ccc(N2CCN(c3nc4c(c(=O)n(C)c(=O)n4C)n3Cc3ccccc3)CC2)cc1	0 (inactive)
CC(=O)c1c(C)[nH]c(C(=O)COc2cc(C)cc(C)c2)c1C	0 (inactive)
CC(C)(C)C(=O)Nc1nc2c(s1)COc1ccccc1-2	-0.5 (inactive)
COc1ccc(-c2nnc(NC(=O)c3ccc(S(=O)(=O)N4CCCc5ccccc54)cc3)o2)cc1	1 (active)
COC(=O)c1ccc(NC(=O)CSc2nnc(COc3ccccc3)n2C)cc1	3 (inactive)
Cc1cc(C)n(-c2ccc(C(=O)OCC(=O)Nc3ccc(Cl)c(S(=O)(=O)N(C)C)c3)cc2)n1	0 (inactive)
N/C(=N\OC(=O)Cc1ccccc1)c1ccc(Br)cc1	0 (inactive)
CCOc1ccc(-c2cc(C)n3nc(C(N)=O)cc3n2)cc1	0 (inactive)
CC1=C(C(=O)OCC2CCCO2)C(c2ccc(C)o2)C2=C(CC(c3ccc(F)cc3)CC2=O)N1 (configuration not stated)	-1 (active)
CCn1c(NC(=S)Nc2ccccc2)nc2ccccc21	1 (active)
O=C(O)CCCCCNc1nc2ncn(Cc3ccccc3)c2c(=O)[nH]1	0 (inactive)
CSCSC1=C(C#N)C(c2ccccc2Cl)C(C(C)=O)=C(C)N1 (configuration not stated)	-1 (active)
CC1=NN(/C(=N\c2nnc(C)s2)Nc2ccccc2)[C@H](c2cccc3ccccc23)S1	1.5 (inactive)
c1csc(CCNc2ncnc3sc4c(c23)CCC4)c1	-1 (active)

Structure (SMILES)	manual score
S=C1Nc2cc(Cl)ccc2Sc2ccccc21	1 (active)
COc1ccc(N2CCCn3c2nc2c3c(=O)n(Cc3ccccc3F)c(=O)n2C)c(OC)c1	-1 (active)
Cc1nc(C)c(C(=O)Nc2ccc(Oc3ccccc3)cc2)o1	0 (inactive)
COc1ccccc1-c1ccc(NC2CCCC2)nn1	-1 (active)
Cc1ccccc1Cn1c(=N)n(CC(O)c2ccco2)c2ccccc21 (configuration not stated)	0 (inactive)
O=C(/C=C/c1cccs1)NC(=S)NNC(=O)Cc1cccs1	1 (active)
COc1ccc(/C(C)=N/NC(=S)NCc2ccco2)cc1	1 (active)
Fc1cccc(/C=N/NC(=S)Nc2ccccc2Cl)c1	1 (active)
O=C(COc1ccccc1)NC(=S)Nc1ccc2c3c(cccc13)CC2	1 (active)
O=C(CCN1C(=O)COc2ccccc21)NCCCN1CCc2ccccc2C1	0 (inactive)
Cn1cccc1-c1nc2ccc(NC(=O)c3cccs3)cc2[nH]1	0 (inactive)
CN(C)S(=O)(=O)c1cccc(NC(=O)COc2cccc(C#N)c2)c1	0 (inactive)
Cc1ccc(C(=O)NNC(=S)Nc2cccc3ccccc23)s1	1 (active)
O=C(Nc1nc(=O)c2ccccc2s1)c1ccc(Cl)cc1	1 (active)
O=C(NC(=S)Nc1ccccn1)c1ccco1	1 (active)
Cc1ccc(C(=O)NNC(=S)NC(=O)c2ccc(Cl)cc2)cc1	1 (active)
COc1cccc(/C=N/n2c(-c3cccs3)n[nH]c2=S)c1	1 (active)
C/C(CC(=O)NCC(C)C)=N\NC(=O)COc1cc(C)c(Br)cc1Br	0 (inactive)
FC(F)(F)c1cnc(NNC(=S)Nc2ccccc2Cl)c(Cl)c1	1 (active)
COC(=O)c1ccc2c(=O)n(C3CCCCC3)c(SCC#N)nc2c1	0 (inactive)
Nc1c(C(O)(C(F)(F)F)C(F)(F)F)ccc2ccccc12	0 (inactive)
S=C(NCc1ccco1)N/N=C/c1ccc(Cl)cc1	1 (active)

Structure (SMILES)	manual score
COC(=O)c1sccc1NC(=O)CSc1ccccc1NS(=O)(=O)c1ccccc1Cl	1 (active)
Cc1ccc(C)c2[nH]c(=O)c(CN(CCN3CCCC3)C(=O)Nc3ccc(F)cc3)cc12	0 (inactive)
O=C(Nc1cccc(-c2nnc(-c3ccccc3)o2)c1)C1CCCO1 (configuration not stated)	0 (inactive)
COc1cccc(NC(=O)CSc2nc(N)cc(N)n2)c1	0 (inactive)
NC(=O)COc1ccc(C2c3c(oc4ccccc4c3=O)C(=O)N2CC2CCCO2)cc1 (configuration not stated)	0 (inactive)
CCCn1c(SC(C(=O)Nc2cc(C)ccc2OC)c2ccccc2)nc2ccccc2c1=O (configuration not stated)	1 (active)
O=C1C(Cl)=C(N2CCOCC2)C(=O)N1c1cccc(Cl)c1	0 (inactive)
NS(=O)(=O)c1ccc(S(=O)(=O)N2CCCC2)cc1	0 (inactive)
CCCC1COC(Cn2cncn2)(c2ccc(C)cc2)O1 (configuration not stated)	0 (inactive)
CCOC(=O)c1ccc(NC(=S)NC(=O)COc2ccccc2)cc1	0 (inactive)
CCOC(=O)CSc1nnc(-c2ccccc2OC)o1	-1 (active)
CC1CCN(c2ccc(/C=N/n3nnnc3N)cc2[N+](=O)[O-])CC1	0 (inactive)
N#Cc1c(N2CCN(C(=O)c3ccccc3)CC2)nc(-c2ccccc2)c2c1CCCC2	0 (inactive)
O=C(Nc1ccccc1)c1ccccc1NS(=O)(=O)c1ccc(Cl)s1	0.5 (inactive)
COc1ccccc1N=Cc1nc(-c2ccccc2)oc1OC(C)=O	-1 (active)
O=C(O)C1C2C=CC3(CN(C4CCCC4)C(=O)C13)O2 (configuration not stated)	0 (inactive)
Cn1c(-c2sc3ccccc3c2Cl)n[nH]c1=S	1 (active)
C=CCn1c(-c2cccs2)nc2ccccc21	0 (inactive)
CN1CCN(Cc2cccc(Oc3ccc(Cl)cc3)c2)CC1	0 (inactive)
